This is part of a sample that, as a whole, favours compounds with a hit. Of some 79,000 tested, about 15% had one in any assay. A number with no mark means an inactive call. The source made the active and inactive calls. Rule as the data show it: active = growth inhibition above about 70%; inactive = the rest.

This assay in a line: NCI Yeast Anticancer Drug Screen. Data for the sgs1 mgt1 strain (AID 161).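 Also: 0% = growth of cultures given vehicle only.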 To be noted: S. cerevisiae sgs1 mgt1 strain, at 50.0 µM, hits give high values. The method, then:
Growth inhibition of yeast strains with defined genetic alterations is measured as a screen for potential anti-cancer activity. Selected strains with alterations in DNA damage repair or cell cycle control were exposed to compounds and growth inhibition was measured relative to vehicle treated controls. The strain used in this assay is sgs1 mgt1
Consider `CN(/N=C(\C(=O)O)c1ccccc1)C1=NCCN1`, for which the growth inhibition was -4.65%.
Under `Fc1ccccc1C1CC(c2ccc3ccccc3c2)=Nc2ccccc2S1` (stereo not given) stands 18.4%.
In the case of `O=C(C/C(=C/c1ccccc1)[N+](=O)[O-])c1ccccc1` it was 99.3% (active); in that of `Oc1ccc(Cl)cc1N1CCOCC1`, 13.4%; in that of `O=c1cc(CO)oc(C(Nc2cccc(Cl)c2)c2ccccc2)c1O` (stereo not given), 23.1%.
Under `O=[N+]([O-])c1ccc2nc[nH]c2c1` stands -6.4%.
Regarding `COC(=O)C1=CO[C@@H](C)[C@@H]2Cn3ccc4c5ccccc5nc-4c3C[C@H]12`, the growth inhibition was 14%.
Under `CCCCCCCCCCCCNCC(O)c1cc(-c2ccccc2)nc2c(Cl)cc(Cl)cc12` (stereo not given) stands 31.9%; under `O=C(Nc1cccc2c(NC(=O)N3CCCCC3)cccc12)N1CCCCC1`, 1.25%; under `N#C/C(=C\c1ccc2[nH]ccc2c1)C(=O)NCCCCNC(=O)/C(C#N)=C/c1ccc2[nH]ccc2c1`, 10.4%.
Under `Oc1c(C(O)N2CCOCC2)cc(C(O)N2CCOCC2)c(O)c1O` (stereo not given) (tested in a mixture with another compound) stands -17%; under `O=c1c(O)c(O)c1=O`, 0.8%.
In the case of `O=[N+]([O-])c1ccc(-c2cc3ccccn3c2)cc1` it was -9.7%; in that of `COC1OC2COC(c3ccccc3)OC2C2C1N2C(=S)SC` (stereo not given), -2.7%; in that of `COC(=O)/C=C(/C(=O)OC)C1(C)c2cc(C(=O)OC)c(C(=O)OC)c(N)c2C(=N)N1c1ccccc1` (stereo not given), 1%.
With `NC(=O)/N=C/NC(N)=O`, the growth inhibition was 21.8%.
Under `CS(=O)(=O)Nc1nc2ccccc2c(=O)o1` stands -15.3%; under `Cc1ccc2cc(N)ccc2c1`, 2.9%; under `O=C1NCCCC1CCO` (stereo not given), -7.95%.
Turning to `[N-]=[N+]=NC1CCOC(n2cnc3c(N)ncnc32)C1O` (stereo not given), the growth inhibition was 5.55%.
Under `CC1=NN(c2ccccc2)C(=O)/C1=C(\[O-])c1ccccc1.CC1=NN(c2ccccc2)C(=O)/C1=C(\[O-])c1ccccc1.CC1=NN(c2ccccc2)C(=O)/C1=C(\[O-])c1ccccc1.[Fe+3]` stands -15.1%; under `O=C(Nc1ccc(Cl)c(Cl)c1)Oc1ccc(-c2ccccc2)cc1`, 93.2% (active).
In the case of `COC(=O)C1(CC(=O)c2ccc(C)cc2)NC(=S)NC(=O)C1C#N` (stereo not given) it was -30.1%.
Under `O=C(O)/C(=C/c1ccccc1)c1ccccc1` stands -30.3%; under `Cn1c(=O)c2c(nc(Br)n2CC(=O)c2ccc([N+](=O)[O-])cc2)n(C)c1=O`, 22.1%.
Turning to `COc1cccc(/C=N/N(C)c2c([N+](=O)[O-])cc(C(F)(F)F)cc2[N+](=O)[O-])c1O`, the growth inhibition is -16.6%.
Under `O=C(O)CCC12CCC(=O)C=C1NC(=O)CC2` (stereo not given) stands -7.2%; under `CC/C(=C/CO)c1ccccc1`, 17.6%.
Under `Cc1nnsc1-c1nc2ccccc2[nH]1` stands 9.35%; under `COC1C2CC3C4(CCC5C6(C)CCCC53C(C14)N(C)C6)CC21CCC23C4C=C5C6=C(CCC5(CC42)C3O1)C1(C)CC(C6)CN(C)C1` (stereo not given), 22.9%.
Under `O=[N+]([O-])c1cccc(-c2oc(C=Nc3ccccc3)c([N+](=O)[O-])c2-c2cccc([N+](=O)[O-])c2)c1` stands 9.45%; under `Cc1ccc(S(=O)(=O)C/C(=N\Nc2ccc([N+](=O)[O-])cc2[N+](=O)[O-])c2ccccc2)cc1`, 17.6%; under `COc1ccc2c(c1)OC(c1cccnc1)C(c1ccccc1)C2=O` (stereo not given), 17.9%.
For `CC(C)CNC(=O)C(=O)NCC(C)C`, the growth inhibition was -1.6%.
For `C(=C/c1ccc(/C=C/C=C\c2ccccc2)cc1)/C=C/c1ccccc1`, the growth inhibition was 13.8%.
In the case of `O=C1OC(c2ccccc2)=N/C1=C\c1cc2c(cc1Cl)OCO2` it was 16.1%; in that of `NC(=S)N/N=C1\CCCCC1C(O)(C(F)(F)Cl)C(F)(F)Cl` (stereo not given), -19.1%; in that of `O=C(O)c1[nH]c2c(=O)[nH]c(=O)[nH]c2c1Br`, -15.9%.
In the case of `O=C(/C=C/c1ccccc1)CC(=O)c1ccccc1.O=C(/C=C/c1ccccc1)CC(=O)c1ccccc1.[Cu]` it was -15.7%.
In the case of `CCOC(=O)CCCCC(N)=O` it was -15.7%.

The values are drawn from PubChem BioAssay (NCI).
